This is a sample that favours compounds with a hit; in the whole collection about 6.3% have one here.
RORg inh = ROR gamma (mouse) transcription inhibition; P51450; Drosophila S2 Gal4-RORgamma UAS-luciferase reporter, 20 h; Potency, µM (doses to about 53.6 µM), inactives show at the highest dose activity change, negative = inhibition, most hits filed as inhibitors; 310,000 compounds, 5.4% hits; further: on the % scale 0 is the no-effect control and ±100 the full control effect; nearly all actives have a fitted effect of over 60% in size
Target sequence (P51450 whole entry, looked up, the tested form may be a part): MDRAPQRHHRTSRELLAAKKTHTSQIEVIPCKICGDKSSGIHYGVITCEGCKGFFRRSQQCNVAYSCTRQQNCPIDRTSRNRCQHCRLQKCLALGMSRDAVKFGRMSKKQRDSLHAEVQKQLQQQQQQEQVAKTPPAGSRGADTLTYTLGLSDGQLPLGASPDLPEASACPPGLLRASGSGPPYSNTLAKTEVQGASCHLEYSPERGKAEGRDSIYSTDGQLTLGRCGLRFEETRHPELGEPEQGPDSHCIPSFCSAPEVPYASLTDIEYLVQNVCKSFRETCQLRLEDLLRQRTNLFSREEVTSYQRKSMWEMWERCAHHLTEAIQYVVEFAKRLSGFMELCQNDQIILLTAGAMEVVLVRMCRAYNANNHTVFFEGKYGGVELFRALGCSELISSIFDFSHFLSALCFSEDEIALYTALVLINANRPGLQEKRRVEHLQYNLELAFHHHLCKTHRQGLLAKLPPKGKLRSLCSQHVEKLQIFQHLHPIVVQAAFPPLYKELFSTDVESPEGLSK
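ROR gamma transcriptional activity was tracked as Gal4-UAS luciferase output in stably transfected Drosophila Schneider cells, with compound added 1 hr before 700 uM copper sulfate induction and a 20 hr ambient-temperature incubation.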
TGFb inhibitor = inhibitors of TGF-b signaling | HepG2 CAGA-GFP TGF-b/SMAD3 reporter, GFP fluorescence, 18 h; TGF-beta stimulated, 500 pg/mL final | Potency, µM (series often up to 46.1 µM), without a hit: at the highest dose activity, negative = inhibition, usual class: inhibitors | 410,000 compounds, 1.2% hits | AID 588855; further: on the % scale 0 is the no-effect control and ±100 the full control effect; nearly all actives have a fitted effect of over 65% in size
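HEPG2 CAGA-GFP cells (1000/well, DMEM with 1% FBS) were pre-incubated 2 h at 37 degrees C, given compound by pin tool, then stimulated with TGF-beta at 500 pg/mL final for 18 h before per-cell GFP fluorescence imaging.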
S2 tox = reduces viability in counter-screen for ATXN expression inhibitors. S2 cells (HEK-293 line with an ATXN2-luciferase reporter) viability, CellTiter-Fluor protease fluorescence, 24 h. Potency, µM (titrated, usually from 56.7 µM), actives largely listed as cytotoxic. 400,000 compounds, 0.49% hits. AID 651635; further: nearly all actives have a fitted effect of over 40% in size
Gal4-VP16 FLuc = counter-screen for ROR gamma inhibitors: Gal4-VP16 reporter; 310,000 compounds, 3.5% hits; Potency, µM (series often up to 53.6 µM), for the others: at the top dose activity, negative = inhibition, actives largely listed as inhibitors; Drosophila S2 Gal4-VP16 UAS-luciferase, luminescence, 20 h; AID 2546;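 further: Gal4-VP16 expression switched on by copper sulfate through the metallothionein promoter; on the % scale 0 is the no-effect control and ±100 the full control effect; nearly all actives have a fitted effect of over 50% in size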
HepG2 tox = kills HepG2 cells in TGF-b inhibitor counter-screen. HepG2 CAGA-GFP viability, ATP luminescence, 18 h. Potency, µM (highest dose often 46.1 µM), for the others: top-dose activity change, negative = cytotoxicity, hits mostly cytotoxic. 410,000 compounds, 0.76% hits
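HepG2 CAGA-GFP cells (1000/well, DMEM with 1% FBS) received compound, then TGF-beta at 500 pg/mL final, and were incubated 18 hours at 37 degrees C. Viability was read by CellTiter-Glo luminescence. Media-only wells were set as complete cell-killing and DMSO as no toxicity.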
ATXN2 expr inh = inhibitors of ATXN2 expression | HEK-293 ATXN2-luciferase reporter, luminescence, 24 h | Potency, µM (titrated, usually from 57 µM), without a hit: at the top dose activity change, negative = inhibition, usual class: inhibitors | 360,000 compounds, 0.72% hits; further: on the % scale 0 is the no-effect control and ±100 the full control effect; nearly all actives have a fitted effect of over 55% in size
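qHTS (up to 57 uM final) was run with 24 h compound exposure of reporter cells at 37 °C. Each well was multiplexed: SteadyGlo luminescence measured ATXN2-luciferase expression after a fluorogenic Gly-Phe-AFC viability readout (25 uM final).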
* marks the source's active call; other numbers are inactive results; i = inactive; ? = inconclusive; . = no result shown; [ ] = dose if it differs, or a comment. The call rests on the fitted dose curve; in most records, active means well fitted curve in the direction sought with a large enough effect; inconclusive means small, poorly fitted or top-dose-only effect, or another doubt; inactive means no such curve, though single readings can be large; an effect the other way counts as inactive or inconclusive. Potency means the concentration at half of the fitted maximal effect.

SMILES	RORg inh	TGFb inhibitor	S2 tox	Gal4-VP16 FLuc	HepG2 tox	ATXN2 expr inh
Oc1ccccc1-c1nc2c3ccccc3c3ccccc3c2[nH]1	-8%	16µM*	i	-3%	-38%	?
CCOC(=O)C1=C[C@@H](CC)N(S(=O)(=O)c2ccc([N+](=O)[O-])cc2)[C@H]1c1ccccc1	.	?	i	.	8%	0%
Nc1c(-c2ccccc2)cnc2cc(-c3ccccc3)nn12	2.8µM*	?	i	?	-39%	74%
CC[N+]1(CC(=O)c2ccc(OC)cc2)CCCCC1	.	5%	.	.	7%	.
CCNc1nc(N)nc(Oc2ccc(OCC(=O)OC)nn2)n1	.	1%	.	.	-1%	.
Cc1ccc(S(=O)(=O)CCC(=O)Nc2nnc(-c3ccco3)o2)cc1	.	4%	?	.	-24%	4%
Cc1ccc(C)c(Cn2c(C(C)NC(=O)c3ccc(F)cc3)nc3ccccc32)c1 (centres undefined)	.	-13%	i	.	0%	11%
COc1cccc(-c2cccc(-c3nc(C(=O)NCc4ccc5c(c4)OCO5)cc4c3[C@H](CCO)N(S(=O)C(C)(C)C)C4)c2)c1 (some centres undefined)	.	16µM*	18µM*	.	-60%	?
COc1cc(NC(C)CCCNC(C)C)c2ncccc2c1OC (centres undefined)	.	2%	i	.	2%	-20%
CCC(=O)[C@@H](C)[C@@H](OC(C)=O)[C@H](C)C[C@@H](C)[C@H]1OC(=O)C[C@@]2(O)CC=C(C)C(O2)C(C)=CCCC[C@H](O[C@H]2C[C@@H](OC(N)=O)[C@H](OC(C)=O)[C@@H](C)O2)C=C[C@H](C)C[C@H]1C	.	.	i	.	.	-5%
Cc1ccc(S(=O)(=O)N2CCCCC2)cc1NC(=O)C1CCC1	.	-1%	i	.	11%	3%
Cc1ccccc1Cn1c(C)nc2ccccc21	?	-11%	i	3.5µM*	-5%	0%
CC1(C(=O)NS(=O)(=O)Cc2cccc(Cl)c2)CCN1C(=O)Cc1cccs1 (centres undefined)	.	-7%	i	.	-56%	-6%
Cc1cccc(CNc2nc(-c3ccccc3CN(C)C)nc3ccccc23)c1	22µM*	.	.	?	.	.
Cc1cc(C)cc(NC(=O)C2CCCN(c3nnc(-n4c(C)ccc4C)s3)C2)c1 (centres undefined)	.	?	?	.	0%	-14%
CCOc1ccccc1NC(=S)N1CCCc2ccccc21	3%	7%	i	-5%	-19%	5%
CC1(C)CC[C@]2(C(=O)n3ccnc3)CC[C@]3(C)[C@H](C(=O)C=C4[C@@]5(C)C=C(C#N)C(=O)C(C)(C)[C@@H]5CC[C@]43C)[C@@H]2C1	.	?	3.8µM*	.	-97%	3.4µM*
CCOc1ccc2c(c1)c(N=NC(N)=S)c(O)n2C	?	-4%	i	7.1µM*	-20%	-33%
CC(C)NC(=S)N/N=C/c1ccc(C(C)(C)C)cc1	0.5µM*	?	i	2.2µM*	-4%	-5%
CN(N=Cc1ccc([N+](=O)[O-])cc1)c1ccccn1	.	-1%	i	.	-3%	.
Cc1cc(C(C)(C)C)oc1C(=O)N(CC(=O)NC1CCCC1)c1c(C)cccc1C	-27%	?	?	-5%[0.365 µM]	16µM*	?
COc1ccc(S(=O)(=O)N(CCO)c2ccccc2CN(C)CC=Cc2ccc(Cl)cc2)cc1	-40%	.	.	14µM*	.	.
CC1CN(C(=S)NC(=O)c2ccccc2)CC(C)O1 (centres undefined)	3.5µM*	-8%	i	3.2µM*	-1%	-8%
O=C(NNC(=O)c1cccc(C(F)(F)F)c1)c1ccncc1	10%	13%	i	-6%	34%	16%
Cn1nnnc1Sc1ncnc2scc(-c3ccc(C#N)cc3)c12	.	?	10µM*	.	-123%	10µM*
SMILES	RORg inh	TGFb inhibitor	S2 tox	Gal4-VP16 FLuc	HepG2 tox	ATXN2 expr inh
CCCCc1ccc(NC(=O)Cn2cnc3c2c(=O)n(C)c(=O)n3C)cc1	.	17%	i	.	-3%	-9%
CCCc1nc(SC)ncc1C(=O)N1CCN(c2ccc(Cl)cc2)CC1	.	?	i	.	-2%	-22%
COc1ccccc1N1CCN(c2nc(CNC(=O)C3CCOC(C)(C)C3)nc3ccccc23)CC1 (centres undefined)	.	.	i	.	.	.
COc1ccccc1Nc1n[nH]c(=S)s1	10µM*	-5%	i	5%	19%	18%
Cc1ccc(-c2ccc(CN3C(CC(C)C)C(=O)N(Cc4cn(CCC5OCCCO5)nn4)CCS3(=O)=O)cc2)cc1 (centres undefined)	.	?	.	.	-57%	28µM*
O=C(NNC(=S)NC(=O)c1ccc(Br)cc1)c1ccc([N+](=O)[O-])cc1	11µM*	0%	i	?	-22%	.
CN(C)c1nc(N)nc(CSc2nnnn2-c2ccc(Cl)cc2)n1	.	-7%	i	.	-12%	-14%
Cn1cc(C[C@H](C(=O)O)N2C(=O)c3ccc(C(=O)O)cc3C2=O)c2ccccc21	-3%	.	.	2%	.	.
CC(=O)Nc1ccc(Nc2nc(-c3ccccc3)nc3ccccc23)cc1	-28%	0%	?	13µM*	-29%	?
O=C(Nc1nnc(SCc2ccc(F)cc2)s1)c1cccnc1Cl	-17%	-6%	i	-13%	0%	5%
Cc1ccc(C(=O)Nc2cnn(-c3ccc(C(=O)NCc4nc(-c5ccccc5)n[nH]4)cc3)c2)c(C)c1	.	.	i	.	.	.
O=C(CCC1CCCCC1)Nc1nccs1	18µM*	-6%	i	-2%	-28%	.
O=C(Nc1c(Cl)cc([N+](=O)[O-])cc1Cl)c1cc(Cl)ccc1O	.	1.3µM*	.	.	-63%	.
CCCC1=NN(C(=O)C(=O)Nc2ccc(Br)cc2)C(O)(C(F)(F)F)C1 (centres undefined)	0.79µM*	?	?	5µM*	-78%	?
COc1ccccc1CCC(=O)Oc1ccc(C#N)cc1OC	?	-10%	i	11µM*	-1%	-4%
c1ccc(-c2ccc(-c3ccccc3)[nH]2)cc1	.	-1%	i	.	-24%	61%
COc1ccc(-c2nc3ccc(C)cn3c2Cc2ccc(C)cc2)cc1OC	.	?	.	.	-25%	-14%
CCn1c(C(C)NC(=O)c2ccc(Cl)cc2)n[nH]c1=S (centres undefined)	7.1µM*	10%	i	-3%[10 µM]	3%	-12%

From PubChem
